{"source": "PubChem BioAssay (Tox21)", "note": "Records with an inconclusive call do not appear. Unmarked numbers belong to inactive results. The call rests on the fitted dose curve; in most records, active means well fitted curve in the direction sought with a large enough effect in the repeat runs; inconclusive means weak or mixed curves; inactive means no such curve, though single readings can be large; an effect the other way counts as inactive or inconclusive. On the % scale 0 is the no-effect control and ±100 the full control effect."}
{"assay": "qHTS assay to identify small molecule antagonists of the TGF-beta/Smad signaling pathway - cell viability counter screen (AID 1346824); further: nearly all actives have a fitted effect of over 50% in size", "details": "SBE-bla HEK293T viability, CellTiter-Glo luminescence; series mostly up to 76.8 µM; viability change, negative = cytotoxic: at the top concentration", "how_it_was_run": "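Cytotoxicity counter-screen run in the same wells as the beta-lactamase Smad reporter read: CellTiter-Glo luminescence after 30 min at room temperature. HEK 293T SBE-bla cells had 5 hr compound exposure at 37 C with TGF-beta1 (0.25 ng/mL stock).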"}
{"smiles": "C[C@@H](O)C(=O)O", "viability change, negative = cytotoxic": "-0.362%"}
{"smiles": "O=C1CCC(=O)N1Cl", "viability change, negative = cytotoxic": "-0.488%"}
{"smiles": "CCC(C)C(=O)OCCc1ccccc1", "note": "(centres undefined)", "viability change, negative = cytotoxic": "5.23%"}
{"smiles": "CCOc1ccccc1OCC1CNCCO1", "note": "(centres undefined)", "viability change, negative = cytotoxic": "0.847% [at 35.3 µM]"}
{"smiles": "COC(=O)c1cccc(Cl)c1", "viability change, negative = cytotoxic": "-6.85%"}
{"smiles": "C=C(C)c1cccc(C(C)(C)N=C=O)c1", "viability change, negative = cytotoxic": "0.958%"}
{"smiles": "Cc1cc(C)c(C(=O)O)c(C)c1", "viability change, negative = cytotoxic": "-5.18%"}
{"smiles": "CCCSSCCC", "viability change, negative = cytotoxic": "0.755%"}
{"smiles": "CC1(C)Cc2cccc(N)c2O1", "viability change, negative = cytotoxic": "-3.48%"}
{"smiles": "C=CCN1C[C@H](C(=O)N(CCCN(C)C)C(=O)NCC)C[C@@H]2c3cccc4[nH]cc(c34)C[C@H]21", "viability change, negative = cytotoxic": "16.9% [at 35.3 µM]"}
{"smiles": "O=C[O][Al]([O]C=O)[O]C=O", "viability change, negative = cytotoxic": "-9.82%"}
{"smiles": "CC1CC(=O)CC(C)(C)C1", "note": "(centres undefined)", "viability change, negative = cytotoxic": "-7.62%"}
{"smiles": "CC(C)Nc1ccccc1", "viability change, negative = cytotoxic": "0.112%"}
{"smiles": "CCCCCCCCCCCCCCC(=O)NC(CO)CCCCCCCCCCCCCC", "note": "(centres undefined)", "viability change, negative = cytotoxic": "0.194%"}
{"smiles": "C[C@H]1[C@@H](c2ccccc2)NC(=O)N1C", "viability change, negative = cytotoxic": "-8.14%"}
{"smiles": "CC(=O)OC1CCCCC1C(C)(C)C", "note": "(centres undefined)", "viability change, negative = cytotoxic": "-1.1%"}
{"smiles": "O=C(O)[C@H](O)c1ccccc1", "viability change, negative = cytotoxic": "3.37% [at 35.3 µM]"}
{"smiles": "COC(=O)CCCCC(=O)O", "viability change, negative = cytotoxic": "-27.5%"}
{"smiles": "C=CCSSCCC", "viability change, negative = cytotoxic": "-0.0712%"}
{"smiles": "CO/N=C(/C(=O)N[C@@H]1C(=O)N2C(C(=O)[O-])=C(C[n+]3ccn4ncccc43)CS[C@H]12)c1nsc(N)n1", "viability change, negative = cytotoxic": "16.9% [at 35.3 µM]"}
{"smiles": "CC12CCC(C1)C(C)(C)C2O", "note": "(centres undefined)", "viability change, negative = cytotoxic": "-0.136%"}
{"smiles": "C/C=C(\\C)C(C)=O", "viability change, negative = cytotoxic": "-1.1%"}
{"smiles": "CN(C)CCN(C)CCO", "viability change, negative = cytotoxic": "2.77%"}
{"smiles": "C[C@]12CCC(=O)C=C1CC[C@H]1[C@@H]3CC[C@](O)(C(=O)CO)[C@@]3(C)C[C@H](O)[C@@]12F", "viability change, negative = cytotoxic": "-0.262% [at 35.3 µM]"}
{"smiles": "CC1OCCC1=O", "note": "(centres undefined)", "viability change, negative = cytotoxic": "6.53%"}
{"smiles": "CCCC(=O)OC/C=C(\\C)CCC=C(C)C", "viability change, negative = cytotoxic": "-13.2%"}
{"smiles": "C=CCCCCCCCCC(=O)OCCCC", "viability change, negative = cytotoxic": "12%"}
{"smiles": "CC1(C)CC(OC(=O)CCCCCCCCC(=O)OC2CC(C)(C)NC(C)(C)C2)CC(C)(C)N1", "viability change, negative = cytotoxic": "-1.01% [at 15.8 µM]"}
{"smiles": "O=C1OCCO1", "viability change, negative = cytotoxic": "17.9%"}
{"smiles": "CC1CCc2c(N3CCC(O)CC3)c(F)cc3c(=O)c(C(=O)O)cn1c23", "note": "(centres undefined)", "viability change, negative = cytotoxic": "1.89% [at 35.3 µM]"}
{"assay": "qHTS assay to identify small molecule agonists of the TGF-beta/Smad signaling pathway - cell viability counter screen (AID 1346829); further: top concentration of the series differs between compounds; nearly all actives have a fitted effect of over 45% in size", "details": "SBE-bla HEK293T viability, CellTiter-Glo luminescence, 5 h; series mostly up to 76.8 µM; activity change, negative = cytotoxicity: at the top concentration", "how_it_was_run": "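Same-well cytotoxicity: CellTiter-Glo added after the 2 hr room-temperature beta-lactamase substrate step, luminescence measured 30 min later; cells had 5 hr of compound at 37 C.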"}
{"smiles": "C[C@@H](O)C(=O)O", "activity change, negative = cytotoxicity": "-5.47%"}
{"smiles": "CC1c2ccccc2CN1NC(=O)c1ccc(Cl)c(S(N)(=O)=O)c1", "note": "(centres undefined)", "activity change, negative = cytotoxicity": "-0.573% [at 35.3 µM]"}
{"smiles": "C/C(CC(C)C)=N\\O", "activity change, negative = cytotoxicity": "21.6%"}
{"smiles": "CCC(C)C(=O)OCCc1ccccc1", "note": "(centres undefined)", "activity change, negative = cytotoxicity": "-0.472%"}
{"smiles": "CC(=O)CCC1=C(C)CCCC1(C)C", "activity change, negative = cytotoxicity": "1.69%"}
{"smiles": "CCOc1ccccc1OCC1CNCCO1", "note": "(centres undefined)", "activity change, negative = cytotoxicity": "1.44% [at 35.3 µM]"}
{"smiles": "COC(=O)c1cccc(Cl)c1", "activity change, negative = cytotoxicity": "-5.48%"}
{"smiles": "C=C(C)c1cccc(C(C)(C)N=C=O)c1", "activity change, negative = cytotoxicity": "14.3%"}
{"smiles": "Cc1cc(C)c(C(=O)O)c(C)c1", "activity change, negative = cytotoxicity": "1.2%"}
{"smiles": "CCCSSCCC", "activity change, negative = cytotoxicity": "8.68%"}
{"smiles": "CC1(C)Cc2cccc(N)c2O1", "activity change, negative = cytotoxicity": "-1.25%"}
{"smiles": "C=CCN1C[C@H](C(=O)N(CCCN(C)C)C(=O)NCC)C[C@@H]2c3cccc4[nH]cc(c34)C[C@H]21", "activity change, negative = cytotoxicity": "3.77% [at 35.3 µM]"}
{"smiles": "O=C[O][Al]([O]C=O)[O]C=O", "activity change, negative = cytotoxicity": "-1.16%"}
{"smiles": "CC1CC(=O)CC(C)(C)C1", "note": "(centres undefined)", "activity change, negative = cytotoxicity": "0.0272%"}
{"smiles": "CCCCCCCCCCCCCCC(=O)NC(CO)CCCCCCCCCCCCCC", "note": "(centres undefined)", "activity change, negative = cytotoxicity": "-5.55%"}
{"smiles": "CN(C)CCCCl", "activity change, negative = cytotoxicity": "3.29%"}
{"smiles": "C[C@H]1[C@@H](c2ccccc2)NC(=O)N1C", "activity change, negative = cytotoxicity": "11%"}
{"smiles": "CC(=O)OC1CCCCC1C(C)(C)C", "note": "(centres undefined)", "activity change, negative = cytotoxicity": "2.9%"}
{"smiles": "C=CCSSCCC", "activity change, negative = cytotoxicity": "0.0128%"}
{"smiles": "CO/N=C(/C(=O)N[C@@H]1C(=O)N2C(C(=O)[O-])=C(C[n+]3ccn4ncccc43)CS[C@H]12)c1nsc(N)n1", "activity change, negative = cytotoxicity": "-1.42% [at 35.3 µM]"}
{"smiles": "CC12CCC(C1)C(C)(C)C2O", "note": "(centres undefined)", "activity change, negative = cytotoxicity": "0.464%"}
{"smiles": "C/C=C(\\C)C(C)=O", "activity change, negative = cytotoxicity": "12.3%"}
{"smiles": "CN(C)CCN(C)CCO", "activity change, negative = cytotoxicity": "2.13%"}
{"smiles": "C[C@]12CCC(=O)C=C1CC[C@H]1[C@@H]3CC[C@](O)(C(=O)CO)[C@@]3(C)C[C@H](O)[C@@]12F", "activity change, negative = cytotoxicity": "21.5% [at 35.3 µM]"}
{"smiles": "CC1OCCC1=O", "note": "(centres undefined)", "activity change, negative = cytotoxicity": "11.8%"}
{"smiles": "CCCC(=O)OC/C=C(\\C)CCC=C(C)C", "activity change, negative = cytotoxicity": "0.193%"}
{"smiles": "C=CCCCCCCCCC(=O)OCCCC", "activity change, negative = cytotoxicity": "3.61%"}
{"smiles": "CCC/C=C(\\C=O)CC", "activity change, negative = cytotoxicity": "-6.58%"}
{"smiles": "O=C1OCCO1", "activity change, negative = cytotoxicity": "-2.26%"}
